Assay results published in the supplement of paper PMC6555819.

Legend:
Test in all cases: PBM binding z-score (relative to random genomic background probes); higher = stronger binding; sequences stand for … in GC…GCGATTGACAGCGTAGAATGAAGG
[1] = tested on: FXR:RXRa (NR concentration 270 nM, RXRa partner concentration 90 nM)
Outline: (§1)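 Ligand-free nuclear receptor dimers were bound for 1 h to custom Agilent 4×180K protein-binding microarrays. Detection used antibodies against each partner (one per run). Binding z-scores rest on regression-normalized fluorescence, with random background probes as the reference.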

[2] = tested on: LXRa:RXRa (NR concentration 270 nM, RXRa partner concentration 90 nM)
Outline: as §1

[3] = tested on: LXRa homodimer (NR concentration 270 nM)
Outline: as §1

[4] = tested on: LXRb:RXRa (NR concentration 270 nM, RXRa partner concentration 90 nM)
Outline: as §1

[5] = tested on: LXRb homodimer (NR concentration 270 nM)
Outline: as §1

[6] = tested on: PPARa:RXRa (NR concentration 270 nM, RXRa partner concentration 90 nM)
Outline: as §1

[7] = tested on: PPARg:RXRa (NR concentration 180 nM, RXRa partner concentration 90 nM)
Outline: as §1

[8] = tested on: PPARg:RXRa 270nM:90nM, anti-RXR (NR concentration 270 nM, RXRa partner concentration 90 nM)
Outline: as §1

[9] = tested on: PPARg:RXRa 30nM:10nM, anti-RXR (NR concentration 30 nM, RXRa partner concentration 10 nM)
Outline: as §1

[10] = tested on: PPARg:RXRa 90nM:30nM, anti-RXR (NR concentration 90 nM, RXRa partner concentration 30 nM)
Outline: as §1

[11] = tested on: PPARg:RXRa DBDmut IVT, anti-RXR (DBD mutation: RXRa K156A/R161A, NR concentration 270 nM, RXRa partner concentration 90 nM)
Outline: as §1

[12] = tested on: PPARg:RXRa IVT, anti-PPARg (NR concentration 270 nM, RXRa partner concentration 90 nM)
Outline: as §1

[13] = tested on: PPARg DBDmut IVT, anti-PPARg (DBD mutation: PPARg1 K132A/R137A, NR concentration 270 nM)
Outline: as §1

[14] = tested on: PPARg homodimer (NR concentration 180 nM)
Outline: as §1

[15] = tested on: PXR:RXRa (NR concentration 270 nM, RXRa partner concentration 90 nM)
Outline: as §1

[16] = tested on: PXR homodimer (NR concentration 270 nM)
Outline: as §1

[17] = tested on: RARa:RXR (NR concentration 270 nM, RXRa partner concentration 90 nM)
Outline: as §1

[18] = tested on: RARa homodimer (NR concentration 270 nM)
Outline: as §1

[19] = tested on: RARb:RXRa (NR concentration 270 nM, RXRa partner concentration 90 nM)
Outline: as §1

Sequence	PBM binding z-score [1]	PBM binding z-score [2]	PBM binding z-score [3]	PBM binding z-score [4]	PBM binding z-score [5]	PBM binding z-score [6]	PBM binding z-score [7]	PBM binding z-score [8]	PBM binding z-score [9]	PBM binding z-score [10]	PBM binding z-score [11]	PBM binding z-score [12]	PBM binding z-score [13]	PBM binding z-score [14]	PBM binding z-score [15]	PBM binding z-score [16]	PBM binding z-score [17]	PBM binding z-score [18]	PBM binding z-score [19]
CGGACTAGGTCAAAGGACAGTGAAAGGCGACGTA	3.87	2.49	-0.041	1.67	-0.542	4.93	10.2	8.4	8.49	9.55	7.7	7.9	0.294	1.67	1.11	-0.218	2.41	0.208	3.69
CGAACTAGGTCAATGGACAGTGAAAGGCGACGTA	3.01	1.85	-0.266	1.17	-0.604	4.39	6.92	6.17	3.76	5.61	7.65	7.92	4.35	2.53	0.477	-0.177	1.18	0.235	3.51
ATTTGTAGGTTAGGGTCATTCAGAAAGTAGGGAA	5.22	4.68	2.51	4.9	3.24	5.52	6.37	5.83	3.41	5.27	5.45	5.62	3.63	4.01	4.55	3.09	5.22	4.03	3.86
CGAACTAGGTCAAAAGACAGTGAAAGGCGACGTA	3.09	2.03	-0.16	1.47	-0.191	4.46	8.06	7.08	5.52	7.26	7.84	7.79	0.23	0.576	0.624	-0.275	1.45	-0.196	3.17
ATATGTAGGTTAGGGTCATTCAAAAAGTAGGGAA	4.97	4.06	1.57	4.59	1.42	5.83	7.96	7.02	4.85	6.73	6.37	6.88	2.24	2.6	4.47	2.2	5.13	2.37	3.59
CGAACTAGGTCAAAGGACAGTGATAGGCGACGTA	3.8	2.62	0.0431	1.64	-0.0452	5.27	10.2	8.27	8.49	9.35	8.07	8.07	0.359	1.45	1.14	-0.148	2.05	0.153	3.95
CGAACAAGGTCAAAGGACAGTGAAAGGCGACGTA	7.69	5.16	0.368	4.24	0.892	6.01	7.72	6.93	4.75	6.72	3.85	5.39	1.79	2.54	4	0.956	4.62	0.893	4.98
CCAACTAGGTCACCAGGACAGTGAAGAGGTTGGA	4.24	2.6	0.434	1.91	0.121	4.66	8.3	6.53	3.83	6.09	7.98	8.26	1.95	2.72	1.52	0.124	2.69	1.44	4.36
